# Assay results published in PubChem BioAssay.
# The source made the active and inactive calls.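 Rule for the calls: active = viability loss from added drug above about 55%, and viability with drug at most 40%, in both replicates (limit read from the data, passing the limit was not always enough); inconclusive = both conditions met in only one replicate; inactive = neither replicate meets both conditions.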
# Assay: reversal of MRP1-mediated doxorubicin resistance, pilot screen, H69AR cells, doxorubicin co-treatment (AID 601)
# Details: H69AR cells + 2 uM doxorubicin, CellTiter-Glo, 72 h; at 10 µM; stronger effect = higher value
row,Compound,differential viability (reversal)
1,CC(=O)Nc1ccc(S(=O)(=O)N(C2=NCC(C)S2)c2ccccc2)cc1 (stereo not given),1.89% (inactive)
2,CCOc1nc(-c2ccccc2)ccc1-c1noc(-c2ccc(OC)c(OC)c2)n1,-4.04% (inactive)
3,Clc1ccc2c(c1)[C@H]1OCC[C@H]1[C@@H](c1ccco1)N2,0.43% (inactive)
4,O=C(CSc1ccc(-c2ccccc2)nn1)N1CCOCC1,13.2% (inactive)
5,COc1cc(CO)cc(-c2cc(CO)cc(OC)c2OC)c1OC,1.68% (inactive)
6,NCCCCCc1nnc(SC/C=C/c2ccccc2)o1,3.04% (inactive)
7,O=c1c2[nH]c3ccc(Cl)cc3c2ncn1Cc1ccccn1,13.4% (inactive)
8,CN(c1ccccc1C(=O)NCC1CCCO1)S(C)(=O)=O (stereo not given),11.2% (inactive)
9,COc1ccc(N2C(=O)c3cccc4cccc(c34)C2=O)nn1,-7.67% (inactive)
10,CS(=O)(=O)NCC(c1cccnc1)N1CCN(c2ccc(F)cc2)CC1 (stereo not given),0.865% (inactive)
11,CNC(=O)Oc1ccc2c(c1)[C@]1(C)CCN(C)[C@@H]1N2C,-7% (inactive)
12,NC(N)=Nc1nc(CSCC/C(N)=N/S(N)(=O)=O)cs1,-8.47% (inactive)
13,CC(OC(=O)c1ccco1)C(=O)NCc1cccs1 (stereo not given),-5.53% (inactive)
14,COc1ccc(OC)c(NC(=O)CS(=O)(=O)c2ccccc2)c1,-7.39% (inactive)
15,Cc1cccc(C)c1-n1nnnc1SCSc1nnnn1-c1c(C)cccc1C,-1.23% (inactive)
16,Nc1nc2ccc(OC(F)(F)F)cc2s1,-19.7% (inactive)
17,COc1ccccc1CC(=O)NCC1CCCO1 (stereo not given),8.34% (inactive)
18,Cc1nc(N)[nH]c(=O)c1CCC(=O)OCC(C)C,-2.31% (inactive)
19,CN1[C@@H]2CC(OC(=O)[C@H](CO)c3ccccc3)C[C@H]1[C@@H]1O[C@@H]12 (stereo not given in full),6.26% (inactive)
20,Cn1c(=O)c2[nH]cnc2n(C)c1=O,5.22% (inactive)

row,Compound,differential viability (reversal)
1,Cc1c(NC(=O)C(C)Oc2ncnc3ccccc23)c(=O)n(-c2ccccc2)n1C (stereo not given),7.01% (inactive)
2,O=C(Cn1c(-c2cncs2)nc2ccccc21)NC1CCCC1,19.1% (inactive)
3,COC(=O)Nc1sccc1C(=O)Nc1sccc1C(=O)OC,-13.8% (inactive)
4,O=C1C2CC=C(Cl)CC2C(=O)N1CNc1ccccn1 (stereo not given),-6.09% (inactive)
5,CCOCCCNC(=O)C1CC(=O)N(C2CCCC2)C1 (stereo not given),4.13% (inactive)
6,Cc1ccccc1Nc1nc(N)nc(CSCc2c(C)noc2C)n1,-1.78% (inactive)
7,O=C1OCCC1Sc1ncnc2sccc12 (stereo not given),21.8% (inactive)
8,CC(C)N(C(=O)N1CCC(c2nc(-c3ccncc3)no2)CC1)C(C)C,-3.66% (inactive)
9,COc1cccc2sc(NC(=O)c3ccc(S(=O)(=O)N4CCOCC4)cc3)nc12,16.8% (inactive)
10,Cc1ccc(S(=O)(=O)N2CCN(C(=O)N3CCOCC3)C2C)cc1 (stereo not given),-4.24% (inactive)
11,Cc1cc(C)n(CC(=O)O)n1,-18.8% (inactive)
12,O=C(O)C1CCCN1C(=O)c1cccs1 (stereo not given),3.11% (inactive)
13,O=C(NCCCN1CCN(c2cccc(Cl)c2)CC1)c1ccc(N2CCCC2=O)cc1,-5.41% (inactive)
14,Cc1nccn1CCCN1C(=O)OC2(CCCCC2)C1(C)O (stereo not given),-3.27% (inactive)
15,CN1CC=C2C(C#N)=C(N)C(C#N)(C#N)C(c3cccc(Cl)c3Cl)C2C1 (stereo not given),1.02% (inactive)
16,CC(=O)OCC(=O)[C@@]12OC(C)(C)O[C@@H]1C[C@H]1[C@@H]3C[C@H](F)C4=CC(=O)C=C[C@]4(C)[C@@]3(F)[C@@H](O)C[C@@]12C,2.31% (inactive)
17,CCOc1nc(OCC)nc(N2CCC(C)CC2)n1,-10.5% (inactive)
18,CCOc1ccc(-c2nc(C#N)c(NCc3ccc4c(c3)OCO4)o2)cc1,0.795% (inactive)
19,Cc1cccc(N2CCN(C(=O)C3CCCN(S(=O)(=O)c4cnc[nH]4)C3)CC2C)c1 (stereo not given),6.94% (inactive)
20,CC(=O)c1ccccc1OCCn1nnc(-c2ccc(C)cc2)n1,5.44% (inactive)

# Same assay, conditions: H69AR cells + 2 uM doxorubicin, CellTiter-Glo, 72 h; measured here: viability with 2 uM doxorubicin; at 10 µM; stronger effect = lower value
row,Compound,viability [%]
1,CC(=O)Nc1ccc(S(=O)(=O)N(C2=NCC(C)S2)c2ccccc2)cc1 (stereo not given),89.8
2,CCOc1nc(-c2ccccc2)ccc1-c1noc(-c2ccc(OC)c(OC)c2)n1,71.2
3,Clc1ccc2c(c1)[C@H]1OCC[C@H]1[C@@H](c1ccco1)N2,85.6
4,O=C(CSc1ccc(-c2ccccc2)nn1)N1CCOCC1,82
5,COc1cc(CO)cc(-c2cc(CO)cc(OC)c2OC)c1OC,90.9
6,NCCCCCc1nnc(SC/C=C/c2ccccc2)o1,86.9
7,O=c1c2[nH]c3ccc(Cl)cc3c2ncn1Cc1ccccn1,87.9
8,CN(c1ccccc1C(=O)NCC1CCCO1)S(C)(=O)=O (stereo not given),90
9,COc1ccc(N2C(=O)c3cccc4cccc(c34)C2=O)nn1,100
10,CS(=O)(=O)NCC(c1cccnc1)N1CCN(c2ccc(F)cc2)CC1 (stereo not given),91.3
11,CNC(=O)Oc1ccc2c(c1)[C@]1(C)CCN(C)[C@@H]1N2C,101
12,NC(N)=Nc1nc(CSCC/C(N)=N/S(N)(=O)=O)cs1,104
13,CC(OC(=O)c1ccco1)C(=O)NCc1cccs1 (stereo not given),103
14,COc1ccc(OC)c(NC(=O)CS(=O)(=O)c2ccccc2)c1,93.7
15,Cc1cccc(C)c1-n1nnnc1SCSc1nnnn1-c1c(C)cccc1C,73.3
16,Nc1nc2ccc(OC(F)(F)F)cc2s1,91.6
17,COc1ccccc1CC(=O)NCC1CCCO1 (stereo not given),90.7
18,Cc1nc(N)[nH]c(=O)c1CCC(=O)OCC(C)C,93.5
19,CN1[C@@H]2CC(OC(=O)[C@H](CO)c3ccccc3)C[C@H]1[C@@H]1O[C@@H]12 (stereo not given in full),95.3
20,Cn1c(=O)c2[nH]cnc2n(C)c1=O,92.1

row,Compound,viability [%]
1,Cc1c(NC(=O)C(C)Oc2ncnc3ccccc23)c(=O)n(-c2ccccc2)n1C (stereo not given),90
2,O=C(Cn1c(-c2cncs2)nc2ccccc21)NC1CCCC1,86.5
3,COC(=O)Nc1sccc1C(=O)Nc1sccc1C(=O)OC,66
4,O=C1C2CC=C(Cl)CC2C(=O)N1CNc1ccccn1 (stereo not given),105
5,CCOCCCNC(=O)C1CC(=O)N(C2CCCC2)C1 (stereo not given),90.5
6,Cc1ccccc1Nc1nc(N)nc(CSCc2c(C)noc2C)n1,98.2
7,O=C1OCCC1Sc1ncnc2sccc12 (stereo not given),82.3
8,CC(C)N(C(=O)N1CCC(c2nc(-c3ccncc3)no2)CC1)C(C)C,106
9,COc1cccc2sc(NC(=O)c3ccc(S(=O)(=O)N4CCOCC4)cc3)nc12,69.8
10,Cc1ccc(S(=O)(=O)N2CCN(C(=O)N3CCOCC3)C2C)cc1 (stereo not given),103
11,Cc1cc(C)n(CC(=O)O)n1,107
12,O=C(O)C1CCCN1C(=O)c1cccs1 (stereo not given),100
13,O=C(NCCCN1CCN(c2cccc(Cl)c2)CC1)c1ccc(N2CCCC2=O)cc1,94.5
14,Cc1nccn1CCCN1C(=O)OC2(CCCCC2)C1(C)O (stereo not given),102
15,CN1CC=C2C(C#N)=C(N)C(C#N)(C#N)C(c3cccc(Cl)c3Cl)C2C1 (stereo not given),60.1
16,CC(=O)OCC(=O)[C@@]12OC(C)(C)O[C@@H]1C[C@H]1[C@@H]3C[C@H](F)C4=CC(=O)C=C[C@]4(C)[C@@]3(F)[C@@H](O)C[C@@]12C,104
17,CCOc1nc(OCC)nc(N2CCC(C)CC2)n1,95.4
18,CCOc1ccc(-c2nc(C#N)c(NCc3ccc4c(c3)OCO4)o2)cc1,69.6
19,Cc1cccc(N2CCN(C(=O)C3CCCN(S(=O)(=O)c4cnc[nH]4)C3)CC2C)c1 (stereo not given),88.7
20,CC(=O)c1ccccc1OCCn1nnc(-c2ccc(C)cc2)n1,74.6
